DAX1 inh-1 – inhibitors of DAX1 repression of SF-1 activated StAR promoter | hit rate 1.1% among 370,000 | HEK293T StAR-luciferase reporter, SF-1/DAX-1 repression relief | inhibition, % at 6.8 µM | AID 652010;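 active = inhibition above the mean over all tested compounds plus 3 SD, cut at about 3.6% in these data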;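 note: 0% = DAX-1 cells with DMSO and 100% = cells lacking DAX-1 with DMSO; higher inhibition means more luminescence from relief of DAX-1 repression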
DAX1 inh-2 – inhibitors of human orphan nuclear receptor DAX1 (NR0B1); HEK293 Gal4-DAX1 luciferase reporter, luminescence; P51843; AID 504766; hit rate 0.99% among 340,000; inhibition, % at 6.75 µM;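 active = inhibition above the mean over all tested compounds plus 3 SD, cut at about 4.2% in these data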;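 note: 0% = DAX1-transfected cells with DMSO and 100% = empty-vector control cells with DMSO; inhibition shows as a rise in luminescence from relieved DAX1 repression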
Target sequence (P51843 207-470 limits assumed): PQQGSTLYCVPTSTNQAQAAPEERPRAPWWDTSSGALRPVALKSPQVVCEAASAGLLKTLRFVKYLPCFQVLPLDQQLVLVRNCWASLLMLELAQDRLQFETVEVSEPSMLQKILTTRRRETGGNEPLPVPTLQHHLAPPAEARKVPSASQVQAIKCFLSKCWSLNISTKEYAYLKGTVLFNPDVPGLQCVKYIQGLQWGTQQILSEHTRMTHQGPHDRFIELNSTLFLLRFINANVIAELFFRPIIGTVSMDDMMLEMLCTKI
ssDAF-12 act – S. stercoralis DAF-12 activation, primary screen. hit rate 1% among 370,000. activation, % at 6.8 µM. HEK293 ssDAF-12/GRIP1 lit1-tk-luc reporter, luminescence; % of 3 µM dafachronic acid response. AID 652126;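 active = activation above the mean over all tested compounds plus 3 SD, cut at about 0.9% in these data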;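 note: 0% = DMSO-only wells and 100% = 3 µM delta7-dafachronic acid wells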
hgDAF-12 ag – hgDAF-12 agonism, primary luciferase screen | HEK293 GAL4-hgDAF12 UAS-luciferase reporter, agonist luminescence; normalized to butyrate control | activation, % at 6.8 µM | hit rate 1.8% among 370,000 | AID 687014;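 active = activation above a cutoff set at the mean of all screened compounds plus 3 SD, cut at about 10% in these data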;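 note: 0% = DMSO wells and 100% = sodium butyrate wells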
hcDAF12 agonist – activators of H. contortus DAF-12 nuclear receptor; hit rate 1.4% among 370,000; HEK293 hcDAF-12 lit1-tk-luc reporter, luminescence; 0% DMSO, 100% Δ7-dafachronic acid; AID 652067; activation, % at 6.8 µM;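 active = activation above the mean of all tested compounds plus 3 SD, cut at about 5.5% in these data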;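 note: 100% = response to 3 µM Δ7-dafachronic acid high control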
DAX1 inh confirm – confirmation of human DAX1 (NR0B1) inhibitors; shares compounds with DAX1 inh-1; HEK293T StAR-promoter luciferase reporter, SF-1/DAX-1 repression; inhibition, % at 6.8 µM; hit rate 87% among 2,400; AID 652134;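 active = inhibition above the average of every tested compound plus 3 SD, cut at about 3.8% in these data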;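 note: 0% = DAX-1 cells with DMSO and 100% = no DAX-1 control cells with DMSO; active compounds raise luminescence by relieving repression of the StAR reporter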
SF1 AF2mut Luc – nonselective inhibitor or artifact in SF-1 mutant DAX1 counter-screen; shares compounds with DAX1 inh-1; HEK293 StAR-luciferase, SF-1 AF2 mutant, luminescence; hit rate 78% among 2,400; inhibition, % at 6.8 µM;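 active = inhibition above the mean of all tested compounds plus 3 SD, cut at about 3% in these data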;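 note: 0% = DAX-1 transfected cells with DMSO and 100% = cells without DAX-1 with DMSO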
Starred values were filed as active, the others as inactive. Sampled rows, rich in hits. Any-hit rate of the full collection: about 4.1%.

`Cc1nc2sc(C(=O)c3ccccc3)c(N)c2c(C)c1C` gave DAX1 inh-1 -1, DAX1 inh-2 1, ssDAF-12 act -1, hgDAF-12 ag 6 and hcDAF12 agonist 0.
`CC(=O)Nc1nc(-c2ccc(-c3ccccc3)cc2)cs1` gave DAX1 inh-1 4.5*, DAX1 inh-2 2, ssDAF-12 act -1, hgDAF-12 ag 4, hcDAF12 agonist 1, DAX1 inh confirm 5.9* and SF1 AF2mut Luc 4.5*.
For COc1ccc(-c2cn3cc(C)ccc3n2)cc1F the results were DAX1 inh-1 4.8*, DAX1 inh-2 -2, ssDAF-12 act 0, hgDAF-12 ag 10, hcDAF12 agonist 5.6*, DAX1 inh confirm 12* and SF1 AF2mut Luc 1.
For O=C(OC12CCCN(C1)/C(=C/c1ccc(Cl)cc1)C2)c1ccc(F)cc1 (stereo not drawn) the results were DAX1 inh-1 0, ssDAF-12 act -1, hgDAF-12 ag -3 and hcDAF12 agonist 3.
`Cc1ccc2nc(-c3ccc(F)cc3)c(Cc3cccc(Cl)c3)n2c1` gave DAX1 inh-1 9.6*, ssDAF-12 act 0, hgDAF-12 ag 9, hcDAF12 agonist 3, DAX1 inh confirm 7.5* and SF1 AF2mut Luc 4.3*.
`O=c1oc(Nc2cccc(Cl)c2)nc2ccccc12` gave DAX1 inh-1 5.4*, DAX1 inh-2 2, ssDAF-12 act 0, hgDAF-12 ag 9, hcDAF12 agonist 5, DAX1 inh confirm 10* and SF1 AF2mut Luc 4.8*.
For COc1cccc(C(NC(C)=O)c2nc(-c3ccc(F)cc3OC)cs2)c1 (stereo not drawn) the results were DAX1 inh-1 5.8*, ssDAF-12 act -1, hgDAF-12 ag 3, hcDAF12 agonist -1, DAX1 inh confirm 6.6* and SF1 AF2mut Luc 3.3*.
`COc1ccc(/C=N/NC(=O)c2ccncc2)cc1OC` gave DAX1 inh-1 0, DAX1 inh-2 0, ssDAF-12 act -1, hgDAF-12 ag -2 and hcDAF12 agonist -2.
Screening O=C(Nc1ccc(N2CCCC2)cc1)c1cc(Cl)ccc1Cl returned DAX1 inh-1 1, DAX1 inh-2 0, ssDAF-12 act 0, hgDAF-12 ag 2 and hcDAF12 agonist 1.
For COc1cc(C)ccc1C(=O)N1CCC(Oc2cccnc2)CC1 the results were DAX1 inh-1 0, ssDAF-12 act -1, hgDAF-12 ag 3 and hcDAF12 agonist -3.
For CNc1cc(-c2ccc(OC)c(OC)c2)ncn1 the results were DAX1 inh-1 5.3*, ssDAF-12 act 0, hgDAF-12 ag 12*, hcDAF12 agonist 4, DAX1 inh confirm 9.5* and SF1 AF2mut Luc 4.8*.
Screening CCC[C@H]1[C@@H](OC(=O)NCc2ccco2)CC[C@@]23CCCN2C(=O)CCC[C@@H]13 returned ssDAF-12 act -2, hgDAF-12 ag -2 and hcDAF12 agonist -1.
For Cc1cccc(C)c1NC(=O)CNC(=O)c1cnccn1 the results were DAX1 inh-1 0, DAX1 inh-2 1, ssDAF-12 act -1, hgDAF-12 ag 1 and hcDAF12 agonist 0.
`CC(=Nc1ccccc1)C1=C(O)C(Cc2cccc(F)c2)NC1=O` (stereo not drawn) gave DAX1 inh-1 6.0*, DAX1 inh-2 1, ssDAF-12 act 0, hgDAF-12 ag -1, hcDAF12 agonist 2, DAX1 inh confirm 25* and SF1 AF2mut Luc -5.
For Cc1ccc(NC(=O)C(=O)NCCCN2CCCC2=O)cc1 the results were DAX1 inh-1 6.5*, DAX1 inh-2 0, ssDAF-12 act 0, hgDAF-12 ag 12*, hcDAF12 agonist 5, DAX1 inh confirm 9.7* and SF1 AF2mut Luc 6.5*.
`Clc1ccc2nc(CSc3nnc4ccccn34)cn2c1` gave DAX1 inh-1 5.1*, DAX1 inh-2 3, ssDAF-12 act 0, hgDAF-12 ag 9, hcDAF12 agonist 5.6*, DAX1 inh confirm 14* and SF1 AF2mut Luc 8.8*.
C[C@@H]1[C@@H](O)C[C@@]2(C[C@H](O)c3cc(Cl)ccc3O2)O[C@H]1c1ccccc1Cl was read as DAX1 inh-1 -1, ssDAF-12 act -1, hgDAF-12 ag -2 and hcDAF12 agonist -2.

Compound activity deposited in PubChem by The Scripps Research Institute Molecular Screening Center.
